MEP2 TOR yeast – yeast TOR pathway MEP2-GFP modulation. actives 0.51% (n = 330,000). GFP response vs DMSO, % at 10 µM. AID 2016. S. cerevisiae MEP2-GFP strain, flow cytometry GFP, 3 h; 100% = DMSO control level;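 active = GFP response versus DMSO above a set limit, roughly screen mean plus 3 SD, cut at about 180% in these data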;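 note: median GFP fluorescence of the barcode-gated MEP2-GFP cells per well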
LAP4-GFP MLPCN – alters LAP4-GFP fluorescence in TOR pathway yeast screen. S. cerevisiae LAP4-GFP multiplex, flow cytometry GFP, 3 h; median GFP as percent of DMSO wells. AID 2023. GFP response vs DMSO, % at 10 µM. actives 0.34% (n = 320,000);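 active = GFP response vs DMSO above a set limit, about the screen mean plus 3 SD, cut at about 150% in these data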
CIT2 TOR yeast – modulators of TOR pathway CIT2-GFP in S. cerevisiae; S. cerevisiae CIT2-GFP strain, flow cytometry, 3 h; 100 means same as DMSO wells; GFP response vs DMSO, % at 10 µM; actives 0.065% (n = 320,000); AID 2029;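 active = GFP response relative to DMSO above a set limit, near the screen mean plus 3 SD, cut at about 150% in these data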;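 note: ratio of well median GFP fluorescence to mean of DMSO wells on the plate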
AGP1-GFP MLPCN – modulators of TOR pathway AGP1-GFP in S. cerevisiae | actives 0.02% (n = 320,000) | S. cerevisiae AGP1-GFP multiplex flow cytometry, 3 h; GFP as percent of DMSO wells | GFP response vs DMSO, % at 10 µM | AID 2066;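 active = GFP response relative to DMSO above a set limit, near screen average plus 3 SD, cut at about 150% in these data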;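 note: median GFP channel fluorescence of the gated AGP1 strain per well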
RPL19A TOR yeast – yeast TOR pathway RPL19A-GFP modulation; actives 0.3% (n = 330,000); percent response vs DMSO, % at 10 µM; S. cerevisiae RPL19A-GFP strain, flow cytometry, 3 h; active compounds read low; AID 2025;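 active = percent response vs DMSO below 50%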;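 note: median channel GFP fluorescence of the barcoded RPL19A-GFP strain; ratio of sample median GFP to plate DMSO average so 100% = DMSO; lower means less RPL19A-GFP as with rapamycin TOR inhibition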
LAP4-GFP pick2 – yeast LAP4-GFP modulation, second cherry pick; GFP response vs DMSO, % at 10 µM; S. cerevisiae LAP4-GFP strain, flow cytometry GFP, 3 h; shares compounds with LAP4-GFP MLPCN; actives 20% (n = 590);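 active = GFP signal as percent of the solvent control above about 150%, meaning raised reporter expression, limit read from the data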;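 note: ratio of well median GFP fluorescence to plate DMSO mean so 100% = DMSO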
MEP2 cherry2 – second confirmation of modulators of TOR reporter MEP2-GFP in yeast. shares compounds with LAP4-GFP MLPCN. S. cerevisiae MEP2-GFP strain, flow cytometry GFP, 3 h. GFP response vs DMSO, % at 10 µM. actives 10% (n = 590);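 active = GFP signal above 150% of the solvent control wells, that is a rise of more than half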;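 note: median channel GFP fluorescence of all gated yeast cells per well; ratio of median GFP to plate DMSO average so 100% = DMSO level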
RPL19A GFP CP2 – second confirmation of modulators of TOR reporter RPL19A-GFP in yeast. GFP response vs DMSO, % at 10 µM. actives 3% (n = 590). shares compounds with LAP4-GFP MLPCN. S. cerevisiae RPL19A-GFP strain, flow cytometry GFP, 3 h; active compounds read low; 100% means same as DMSO wells;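 active = under 65% GFP response relative to DMSO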;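 note: median GFP channel fluorescence per well over the all cells gate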
CIT2 GFP CP2 – second confirmation of modulators of TOR reporter CIT2-GFP in yeast | actives 8% (n = 590) | GFP response vs DMSO, % at 10 µM | shares compounds with LAP4-GFP MLPCN | AID 2624 | S. cerevisiae CIT2-GFP strain, flow cytometry GFP, 3 h; DMSO control wells read 100%;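 active = GFP response vs DMSO above about 150%, limit read from the data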;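 note: median green fluorescence per well over all gated yeast cells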
AGP1-GFP pick2 – reconfirmed modulator of AGP1-GFP TOR reporter in yeast; AID 2643; S. cerevisiae AGP1-GFP strain, flow cytometry GFP, 3 h; 590 tested, under 10 active; percent response vs DMSO, % at 10 µM; shares compounds with LAP4-GFP MLPCN;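 active = over 150 percent of DMSO response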;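 note: median GFP channel fluorescence over all cells without mother daughter split; sample median GFP divided by mean DMSO control so 100% equals DMSO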
Yeast autofluor – compound is autofluorescent in yeast s288c cells; shares compounds with LAP4-GFP MLPCN; S. cerevisiae s288c, 520 nm autofluorescence, flow cytometry, 3 h; active compounds read high; zero means same as solvent-only cells; fluorescence change (kMESF span) at 33 µM; 610 tested, under 10 active; AID 2757;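 active = fluorescence span over the dose series, or activity score, above about 33, limit read from the data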
s288c autofl DR – counter-screen for autofluorescence of TOR hits in yeast s288c. S. cerevisiae s288c parental, compound autofluorescence, flow cytometry, 3 h. 110 tested, under 10 active. shares compounds with LAP4-GFP MLPCN. fluorescence change (span) at 33 µM;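 active = fluorescence change span, or the activity score built from it, above 25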
TORC1 bypass – stops wildtype yeast growth while TORC1 bypass cells still grow; shares compounds with LAP4-GFP MLPCN; S. cerevisiae BY4741 spot growth rating, 48-72 h; active compounds read low; 120 tested, under 10 active; growth rating (0-3) at 30 µM;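 active = growth rating at most 1 for wild type yeast while the TORC1 bypass strain still grows fully, rated 3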
* marks the source's active call; other numbers are inactive results; x = not tested or not shown; + = active, no number. In the library only some 0.93% were active in any assay of this set; here they are far more common.

SMILES	MEP2 TOR yeast	LAP4-GFP MLPCN	CIT2 TOR yeast	AGP1-GFP MLPCN	RPL19A TOR yeast	LAP4-GFP pick2	MEP2 cherry2	RPL19A GFP CP2	CIT2 GFP CP2	AGP1-GFP pick2	others
O=C(NC(=S)Nc1ccc2oc(=O)ccc2c1)c1cccc(F)c1	105.2	92.3	108.3	100.1	100.7	x	x	x	x	x
O=C(Nc1ccc(Cl)cc1C(F)(F)F)c1ccc(Cl)cc1	90.2	90.8	85.8	88.2	94.0	x	x	x	x	x
Cc1cc(C)nc(Nc2n[nH]c(COc3ccccc3)n2)n1	167.0	87.7	101.3	25.4	62.1	101.2	106.5	99.3	104.3	96.4
CCC(C(=O)OC)n1cnc2c(nnn2-c2ccc(F)cc2)c1=O (stereo not given)	98.2	108.8	90.5	95.4	94.0	x	x	x	x	x
CC(=O)N/C(N)=N/c1nc2cc([N+](=O)[O-])ccc2o1	98.3	114.9	105.1	103.5	97.3	x	x	x	x	x
CCCNc1nc(-c2cc(C(=O)Nc3ccccc3)on2)cc(C(C)C)n1	107.0	115.0	97.9	92.4	98.0	100.2	99.6	94.2	96.0	104.4
Cc1nc2ccc(NC(=O)c3oc4ccc(F)cc4c3C)cc2s1	+	883.7*	+	265.5*	261.5	96.2	104.8	99.5	90.4	94.3	Yeast autofluor=0
O=C(CSc1nnc(Cc2ccccc2)o1)c1cc(F)ccc1F	93.6	106.3	87.0	93.7	97.8	x	x	x	x	x
CCN(CC)c1ccc2c(C)cc(=O)oc2c1	95.9	122.0	78.0	91.5	98.1	x	x	x	x	x
CC(=O)N1NC(=Nc2ccccc2)SC1(C)C	132.9	94.6	90.0	79.5	62.0	115.2	101.3	96.1	96.0	98.1
CNC(=S)N/N=C/c1c2ccccc2c(Cl)c2ccccc12	99.0	83.0	104.9	103.1	100.6	x	x	x	x	x
CCOc1ccc(NC(=O)CCC(=O)NNC(=O)COc2ccc(C)cc2)cc1	100.7	101.9	107.1	107.3	99.3	x	x	x	x	x
COc1ccc(OC)c(S(=O)(=O)N2CCC(C(=O)NC3CCCCCC3)CC2)c1	102.9	95.7	100.3	97.9	108.7	x	x	x	x	x
CCCn1c(C)cc(C(=O)CN2C(=O)c3ccccc3C2=O)c1C	134.7	99.5	92.8	96.1	61.4	96.2	103.1	99.5	98.7	99.3
CN1CCN(C(c2ccc(C(F)(F)F)cc2)c2ccc3cccnc3c2O)CC1 (stereo not given)	100.3	322.0*	81.6	70.5	93.5	x	x	x	x	x	Yeast autofluor=1.31;s288c autofl DR=0.24;TORC1 bypass=3
CCOC(=O)c1c(C)[nH]c(C)c1C(=O)COC(=O)/C=C/c1cccc(F)c1	309.4*	245.7*	231.4*	121.2	124.0	104.2	115.3	98.0	112.6	95.5
CCOc1cc(C(=O)N(C)Cc2cc3cc(OC)ccc3[nH]c2=O)cc(OCC)c1OCC	101.6	99.1	102.7	106.7	101.5	x	x	x	x	x
O=c1c2c([N+](=O)[O-])cc([N+](=O)[O-])cc2sn1-c1ccc(Br)cc1	78.1	62.3	37.5	11.6	32.0*	107.2	96.1	94.4	102.9	99.5
Cc1cc(=O)oc2cc(Oc3ccc([N+](=O)[O-])cc3C(F)(F)F)ccc12	102.3	99.0	94.3	95.6	96.5	105.2	104.8	97.8	98.7	103.4	Yeast autofluor=0.11
CC(C)[C@]1(c2ccc(Cl)cc2)ON(c2ccccc2C(F)(F)F)C1=O	99.2	107.1	106.0	99.8	95.5	102.2	94.3	100.8	105.7	99.7	Yeast autofluor=-0.1
Nc1nc(SCC(=O)Nc2ccc(OC(F)(F)F)cc2)[nH]c(=O)c1NC(=O)c1ccc(Br)o1	102.3	86.6	95.5	91.4	103.1	x	x	x	x	x
CN(Cc1ccccc1)C(=O)CCC1CCN(C(=O)c2ccccc2C(F)(F)F)CC1	114.4	99.1	156.7*	106.2	97.2	99.0	101.5	101.3	109.7	103.5
CN1/C(=C\C(=O)c2ccco2)C(C)(C)c2ccccc21	101.6	180.4*	96.4	91.8	81.4	103.8	104.8	101.9	107.4	97.0
Cc1cccc(C)c1NC(=O)CN(C)C(=O)COc1cccc2c1OC(C)(C)C2	101.6	114.0	109.5	112.9	107.5	x	x	x	x	x
COCCCNC(=O)C(=O)NCC1CCCN1S(=O)(=O)c1cccs1 (stereo not given)	106.3	205.2*	67.2	100.0	77.5	101.0	103.2	101.5	100.7	99.1
SMILES	MEP2 TOR yeast	LAP4-GFP MLPCN	CIT2 TOR yeast	AGP1-GFP MLPCN	RPL19A TOR yeast	LAP4-GFP pick2	MEP2 cherry2	RPL19A GFP CP2	CIT2 GFP CP2	AGP1-GFP pick2	others
O=C(O)c1csc(-n2nc(-c3ccccc3)cc2C(F)(F)F)n1	105.1	110.2	103.3	92.5	111.5	x	x	x	x	x
C=CCOc1ccc(C(=O)/C=C2/C(=O)Nc3ccccc32)cc1	106.3	105.5	97.3	105.4	104.6	x	x	x	x	x	Yeast autofluor=-0.2
CCC(=O)Nc1cccc(NC(=O)c2ccccc2Br)c1	107.9	99.0	105.5	108.2	107.6	x	x	x	x	x
CCCc1cc(N2CCN(c3ccccn3)CC2)n2nc(C)c(-c3ccccc3)c2n1	103.2	103.2	101.2	101.3	100.7	x	x	x	x	x	Yeast autofluor=0
COc1ccccc1N1CCN(C(C)C(=O)N2CC(C)OC(C)C2)CC1 (stereo not given)	102.9	93.5	97.8	97.2	104.6	x	x	x	x	x
CC(C)(C)n1nc(-c2ccc(Cl)cc2)c2c(N)ncnc21	106.2	181.7*	42.9	82.7	43.2*	x	x	x	x	x	Yeast autofluor=-1;s288c autofl DR=0.32;TORC1 bypass=3
CCOC(=O)C1CCCN(C(=O)c2cc(-c3ccc(C)cc3)nc3ccccc23)C1 (stereo not given)	93.2	103.3	92.8	97.8	92.7	x	x	x	x	x
O=C(Oc1cccc2cccnc12)c1ccc(Br)o1	102.8	102.9	103.5	105.5	101.2	102.2	99.6	100.0	101.5	100.2	Yeast autofluor=0.21
O=C(Nc1ccc(-c2csnn2)cc1)C(Cl)(Cl)Cl	94.1	115.4	95.7	90.8	94.1	x	x	x	x	x

Screening data (PubChem)
